Composite z-score data for 36 compounds are collected here from PubChem BioAssay.

The test system of the test is Lefty1. The test can be described thus: Lefty1 protein binding to printed compounds – biochemical, small-molecule microarray, 635/667 nm fluorescence, primary screen (AID 1139). The settings on record: fluorescence 635/667, higher = more signal.
In turn, `C=CCC(OC(C)=O)[C@@H]1[C@@H](N(Cc2cccc3ccccc23)C(=O)c2cccc3ccccc23)c2cc(OCCCO)ccc2N1C(=O)c1ccc2ccccc2n1` (stereo partly specified) gave a composite z-score of 0.457.
Then `COc1ccc(C(O)C2C=CC3C(=O)NC(=O)C3N2Nc2ccccn2)cc1OCc1ccccc1` (stereo unspecified), with -0.168; and `CCCN1C(=O)[C@@]2(CCC(=O)OC(C)(C)C)N=C(c3ccc(OCCCO)cc3)O[C@H]2c2ccccc21`, with 0.691.
Next, `COc1cccc(C(=O)O[C@H]2CC[C@]3(C)C4=C(CCC3C2(C)C)[C@]2(C)CC[C@H]([C@H](C)CCCC(C)C)[C@@]2(C)CC4)c1` (stereo partly specified): 0.24; `COc1cc2c(cc1OC)CN(C(=O)[C@@H]1[C@H]3C(=O)O[C@H](c4ccccc4)[C@H](c4ccccc4)N3[C@H](c3ccccc3OCCO)[C@@]13C(=O)Nc1ccc(C#CCNC(N)=O)cc13)CC2`: 0.768; `CN(C)CCCCNC(=O)[C@H]1C[C@H]2C(=O)N[C@@H](Cc3ccccc3)C(=O)N2[C@H]1c1ccc(O)cc1`: 1.31.
Next, `COc1ccc(CCN2C(=O)[C@@]3(Cc4ccccc42)c2ccccc2C(=O)N(Cc2ccccc2Cl)[C@H]3c2ccc(CO)cc2)cc1`: -1.17; `CCCCCCCCCCC(O)C1C=CC2C(=O)N(Cc3ccccc3)C(=O)C2N1n1cnnc1` (stereo unspecified): 0.486; `COCCOC(=O)N1C(=O)[C@@]2(c3cc(C#CCC(C(=O)OC)C(=O)OC)ccc31)[C@H](C(=O)N1CCN(c3ncccn3)CC1)[C@H]1C(=O)O[C@H](c3ccccc3)[C@H](c3ccccc3)N1[C@@H]2c1ccc(OCCO)cc1`: 0.733.
Take `C=C(COC)C(=O)CC[C@@H](OC(=O)c1cccnc1)c1ccc(CO)o1`: the composite z-score came out at 0.911.
Next, `C=C[C@@H](COC(C)=O)N(Cc1ccc([N+](=O)[O-])cc1)S(=O)(=O)c1ccc(Br)cc1`: 0.321.
Next, `O=C1O[C@@H](c2ccccc2)[C@@H](c2ccccc2)N2[C@@H](c3ccc(O)cc3)[C@]3(C(=O)Nc4ccc(C#CC5(O)CCCCCC5)cc43)[C@@H](C(=O)N3CCCCCCC3)[C@H]12`: 1.68; `COC(=O)C[C@@H]1C[C@H](C)[C@]2(O1)C(=O)N(Cc1ccccc1)c1ccc(NC(C)=O)cc12`: 0.488; `CC(C)(C)N1CC=CC23O[C@@H]4C=CCOC(=O)[C@@H]4[C@H]2C(=O)N(CCCCCO)[C@@H]3C1=O` (stereo partly specified): -1.17.
Then `C=CCN1C(=O)[C@]2(O[C@H](CCO)[C@@H]([Si](C)(C)c3ccc(OC)cc3)[C@@H]2C)c2cc(NC(=O)[C@H](C)O)ccc21`, with 0.673; and `C=CC(=C)C1=CCO[C@@H]1[C@H]1CCCN1S(=O)(=O)c1ccccc1[N+](=O)[O-]`, with 0.767.
The compound `COc1ccc(NN2C(C(O)c3ccc(OC)c(OCc4ccccc4)c3)C=CC3C(=O)N(C4CCCCC4)C(=O)C32)cc1` (stereo unspecified) returned a composite z-score of 0.461.
Take `[N-]=[N+]=NCc1ccccc1[C@@H]1OC(c2ccc(OCCCO)cc2)=N[C@]1(Cc1ccccc1)C(=O)N1CCCCC1`: the composite z-score was -0.0101.
`CC(C)(C)N1CC=CC23O[C@@H]4/C=C\CCCOC(=O)C4[C@H]2C(=O)N(CCO)[C@@H]3C1=O` (stereo partly specified): the composite z-score was -0.86.
As to `O=C1O[C@H](c2ccccc2)[C@H](c2ccccc2)N2[C@H]1[C@@H](C(=O)O)[C@]1(C(=O)Nc3ccc(C#CC4=CCCCC4)cc31)[C@H]2c1ccc(OCCO)cc1`, the composite z-score was 1.28.
Next, `COC(=O)C[C@H]1O[C@]2(C(=O)N(Cc3ccccc3)c3ccc(NC(C)=O)cc32)[C@@H](C)[C@@H]1[Si](C)(C)c1ccc(OC)cc1`: 0.68; `CC(C)CNC(=O)[C@@H]1c2ccccc2C(=O)N(Cc2cc(C(F)(F)F)cc(C(F)(F)F)c2)[C@H]1c1ccc(CO)cc1`: -0.851; `COc1ccccc1CN1C(=O)c2ccccc2[C@@H](C(=O)NCCN2CCOCC2)[C@@H]1c1ccc(CO)cc1`: -0.0327.
Then `NCCCCCCNC(=O)[C@H]1C[C@H]2C(=O)NCC(=O)N2[C@H]1c1cccc(OCCO)c1`, with 1.04; and `COCCOC(=O)N1C(=O)[C@@]2(c3ccccc31)[C@H](C(=O)NC[C@H](O)c1ccccc1)[C@H]1C(=O)O[C@H](c3ccccc3)[C@H](c3ccccc3)N1[C@@H]2c1ccc(OCCO)cc1`, with 1.58.
For the compound `CC(C)N1CC=CC23O[C@@H]4C=CCOC(=O)[C@@H]4[C@H]2C(=O)N(CCO)[C@@H]3C1=O` (stereo partly specified), the composite z-score came to 0.103.
As to `COC(=O)[C@@]1(Cc2ccccc2)[C@H]2c3cc(C(=O)N4CCCC4)n(C)c3C[C@H]2CN1C(=O)c1ccccc1`, the composite z-score was -0.0781.
Then `O=C1[C@]2(CO)C=C(Br)[C@@H](C[C@@H]2c2ccccc2)[C@@]12CO2`, with 0.748.
Next, `CCCCC(O)C1C=CC2C(=O)N(C3CCCCC3)C(=O)C2N1Nc1ccc(OC)cc1` (stereo unspecified): 0.496.
In the case of `COc1ccc(C(O)C2C=CC3C(=O)N(c4ccccc4)C(=O)C3N2Nc2ccc([N+](=O)[O-])cc2)cc1OCc1ccccc1` (stereo unspecified), the composite z-score was -0.29.
Consider `Cc1ccc(S[C@]2(C(=O)NCc3ccccc3)CC(=O)N(Cc3ccccc3)[C@@H]2c2ccc(CO)cc2)cc1`, for which the composite z-score was -1.33.
`C=C(COC)/C(=C/C[C@H](OC(=O)c1ccncc1)c1cccc(OCCO)c1)c1cc(C(=O)OC)ccc1OC`: the composite z-score is 0.819.
Then `COC(=O)[C@@]1(Cc2ccccc2)[C@H]2c3cc(C(=O)N(C)C)n(Cc4cc(C)n(C)n4)c3C[C@H]2CN1C(=O)c1ccccc1`, with -0.169.
Next, `COC(=O)[C@@]1(Cc2ccccc2N=[N+]=[N-])COC(c2ccc(OCCCO)cc2)=N1`: -0.57; `CN1CCC(CCCO)=CC1c1ccc(CN2CCCC2)cc1` (stereo unspecified): 1.57; `CC(=CC1CCCCC1)[C@@H](NC(=O)c1ccc(C(F)(F)F)cc1)c1ccc(-c2ccccc2)cc1`: -0.795.
